# Measurements: ChEMBL document CHEMBL4513216, “Probing the Open Global Health Chemical Diversity Library for Multistage-Active Starting Points for Next-Generation Antimalarials” (ACS Infect Dis, 2020)
# Out of some 68,000 compounds screened, about 2,700 (4%) showed an effect of 50% or more. Shown is part of a subset that was picked to be rich in strong results.
# Test system: Plasmodium berghei
# Experiment: Screen against P. berghei liver stage (PbLuc), transformed with Luciferase, at 2uM
# Type: functional, HepG2
# Settings: tested at 2 uM
row,SMILES,INHIBITION [%]
1,O=C(NCC(O)c1ccc(F)c(F)c1)c1cccnc1O (configuration not stated),-38.85
2,CN1CCC(c2nc3ccc(-c4cccc(F)c4)cn3n2)CC1,20.41
3,CCc1nc(CNC(C)(CO)C2CCCCC2)no1 (configuration not stated),17.89
4,Cn1nc(C(=O)N2CCOCC2)c2c1CN(CC1CCC1)C2,36.29
5,CCC(CC)NC(=O)c1ncn2c1CN(CC)S(=O)(=O)c1ccccc1-2,14.52
6,Cc1cc2c(=O)n3c(nc2s1)CCN(C(=O)c1cn(C)nc1C)CC3,66.16
7,c1ccc2sc(CN3CCOC(Cn4cncn4)C3)nc2c1 (configuration not stated),5.72
8,CCCc1nc(CN2CCN(C(C)c3nc(C4CC4)no3)CC2)no1 (configuration not stated),50.18
9,COCCCN1CCN([C@@H]2c3ccccc3C3(CCNCC3)[C@H]2O)CC1,-13.79
10,CNc1oc(COc2ccc3c(c2)OCO3)nc1C#N,-6.53
11,CCN1CCN(C2CCN(C(C(N)=O)c3ccccc3)CC2)C1=O (configuration not stated),-42.16
12,CCc1c(C)[nH]c(C(C)(C)N)nc1=O,-33.81
13,Cc1ccccc1-c1noc(C2CC(C(C)C)=NO2)n1 (configuration not stated),-10.37
14,C[C@H]1CN(C(=O)c2cscn2)C[C@@]12CCN(c1ccsc1)C2=O,55.8
15,CC(C)c1cc(C(=O)NC2CCN(CC(N)=O)CC2)nn1C(C)(C)C,0.79
16,O=C(Cn1cc(-c2ccccc2)ncc1=O)Nc1ncc[nH]1,-80.35
17,COCCCNC(=O)c1c(-n2cnnn2)sc2c1CCC2,-0.44
18,Cc1cc(C(O)CCNC(=O)c2ccc(Cl)s2)c(C)o1 (configuration not stated),-16.88
19,O=C(CCCn1cncn1)N1CCCC1c1noc(C2CC2)n1 (configuration not stated),8.65
20,COc1cc(C(=O)N2CCCC2CC(=O)c2cnn(C)c2)ccc1F (configuration not stated),64.2
21,Nc1ncnc2nc(C3CCN(C(=O)Cc4ccccc4)C3)ccc12 (configuration not stated),-7.22
22,CC(CCN(C)C)NC(=O)c1cccc(C(F)(F)F)c1F (configuration not stated),52.38
23,CCN(CC)C(=O)[C@@H]1C[C@H](N)CN1C(=O)c1cc2c([nH]c1=O)CCC2,22.89
24,CN(C)c1nccc(-c2cnc(N(C)C)[nH]c2=O)n1,51.32
25,Cn1cnc2cc(C(=O)N3CCN(CCO)[C@@H]4CS(=O)(=O)C[C@@H]43)ccc21,55.36
26,CC(=O)N(C)c1nc(Cn2nnnc2C2CCCC2)cs1,-26.07

row,SMILES,INHIBITION [%]
1,CN1CCCC1CNC(=O)CCOc1ccc(Br)cc1 (configuration not stated),-80.31
2,O=C(NCc1ccccc1)N1CCn2c(Cn3cccn3)cnc2C1,6.33
3,O=C(CCn1cccn1)NS(=O)(=O)N1CCCc2ccccc21,-1.45
4,Cc1ccc(C(=O)N2CC(C(N)=O)O[C@H](C)C2)c(F)c1 (some centres not stated),-41.96
5,O=C(CSc1nnc[nH]1)NCc1cccs1,59.03
6,CCn1c(CN(C)C)nnc1C1CCN(Cc2ccc(Cl)cc2F)CC1,-12.75
7,Cc1cc(C)cc(OCC(=O)N2CCCN(CC(N)=O)CC2)c1,-28.76
8,COCCC(=O)N1CCc2c(CNc3ncccn3)cncc2C1,17.77
9,CN(C)S(=O)(=O)N1CCC2(CCCN(Cc3ccc(F)cc3)C2=O)C1 (configuration not stated),-37.84
10,CC/N=c1\nc(NCC)nc2n1C(O)(Nc1cc(Cl)ccc1Cl)CS2 (configuration not stated),28.5
11,c1c(CN2CCCC2)nc2n1CCN(CC1CC1)C2,-33.57
12,CC(C)c1nc(C2CCCN2C(=O)CCn2cncn2)no1 (configuration not stated),-15.92
13,CC(NC(=O)c1ccc(=O)n(C)c1)c1ccccc1-n1cccn1 (configuration not stated),51.64
14,CC(C)NC(=O)[C@@H]1C[C@@H]2CCN(Cc3ccoc3)C[C@H]2O1,0
15,Cc1nc(CN2CCOC3(CCCC3)C2)oc1C,20.49
16,COc1cc(CNCC(C)O)cc(Cl)c1OCc1ccc(C)cc1 (configuration not stated),44.51
17,Cc1ccccc1CCCN1CCS(=O)(=O)CC1C (configuration not stated),-31.95
18,Cc1nc[nH]c1C(=O)N1CCCC2(CN(C)C(=O)O2)C1 (configuration not stated),1.06
19,CCC[C@H]1CN(Cc2cc(C#N)n(C)c2C)C[C@@H]1NS(=O)(=O)CC,35.26
20,OC1(CN2CCC(Cc3ncccn3)CC2)CCCCC1,-9.61
21,CC(C)NC(=O)N1Cc2nccn2CC(CN2CCCC2)C1 (configuration not stated),2.5
22,COCCN1CC2(CCCN(C(=O)NCc3ccccc3)C2)CCC1=O (configuration not stated),13.53
23,COc1ccc(C2=CCN(C(=O)C3CCN(C)C(=O)C3)CC2)cc1 (configuration not stated),17.39
24,CS(=O)(=O)N1CCN(C(=O)c2cc(-c3cccs3)cs2)CC1,-23.8
25,NCCc1cccc(CN2CCN(c3cccc(Cl)c3)C(=O)C2)c1,31.35
26,Cc1nc2cc(C(=O)N3C[C@@H](NS(C)(=O)=O)[C@H](C(C)C)C3)ccc2[nH]1,-1.71

row,SMILES,INHIBITION [%]
1,CCCn1nc2c(cc1=O)CN(Cc1cc(C)no1)CC2,62
2,O=C(Nc1cccnc1)[C@@H]1C[C@H]2OCC[C@H]2N(Cc2ccsc2)C1,-83.74
3,CN(C)CCn1ccnc1C1CCCN(c2nccc3ccccc23)C1 (configuration not stated),49.94
4,Cn1cnnc1S(=O)(=O)C1CCN(S(=O)(=O)c2ccc(F)c(Cl)c2)CC1,60.09
5,Cc1cc(N2Cc3cnn(CCO)c3C2)nc(-c2ccccc2)n1,67.53
6,COCCn1c2c(ccc1=O)CCN(C(=O)CC1CC1)CC2,-13.68
7,COc1ccccc1CC(=O)N1CCCC1Cn1nc(C)cc1C (configuration not stated),-43.79
8,CN1CCC(N(C)C(=O)CCc2ccc(F)c(F)c2)C1=O (configuration not stated),20.14
9,CCn1ccc(NC(=O)C2CCC(=O)N2Cc2ccc(C)o2)n1 (configuration not stated),45.14
10,CNC(=O)c1cc2c(nc1NCC(C)C)CCN(C)CC2,20.21
11,Cc1nnc(NC(=O)CN2CCc3c(nc(C(C)C)n3C)C2)s1,22.63
12,c1cncc(-c2noc(C3CN(Cc4cccs4)C3)n2)c1,51.71
13,Cc1nc(O)cc(CCNC(=O)CN2CCCCCC2)n1,4.12
14,Cc1nc(C)n(CC2CCCN2CC(=O)NC2CCOCC2)n1 (configuration not stated),32.76
15,COCC(O)CN(C)c1cc(C(F)(F)F)nc(-c2cccnc2)n1 (configuration not stated),-2.47
16,Cc1ncc2c(n1)CN(Cc1nc(Cc3ccccc3)no1)CC2,-54.44
17,Cc1nc(CCCC(=O)Nc2cccc(N3CCNC3=O)c2)cs1,-33.58
18,O=C(CCNC(=O)C1CCCC1)NCc1ccccc1Cn1cncn1,-14.17
19,COc1ccc(NC(=O)C2CC2)cc1OCc1cccnc1,21.24
20,Cc1ccc(C(=O)N(C)Cc2cscn2)c(=O)[nH]1,44.39
21,COc1ccc(C(=O)C2CCCN(c3nccc(N)n3)C2)c(C)c1 (configuration not stated),22.5
22,COc1c(Cl)cc(C(=O)NCCNc2ncccn2)cc1Cl,21.97
23,CC(=O)N(C)CC(=O)NCC1(c2cccc(C)c2)CCCC1,54.29
24,N#Cc1cccc(N2CCC3(CCC(=O)N(CC(N)=O)C3)CC2)n1,-30.57
25,Cc1cc(N2CCCC2c2nnc3n2CCCCC3)nc(N)n1 (configuration not stated),38.89
26,Cc1cnn(CCNCc2ccc(OCc3cccnc3)cc2)c1,88.86

row,SMILES,INHIBITION [%]
1,CCCN1CCN(Cc2cccc(OCC(N)=O)c2)[C@H]2CS(=O)(=O)C[C@H]21,64.52
2,Cc1cc(C)c(CNC(=O)NCC2Cc3ccccc32)c(=O)[nH]1 (configuration not stated),45.16
3,COC1(CNC(=O)c2ccc(Cl)c(Cl)c2)CCSC1 (configuration not stated),-26.56
4,Cc1cc(NC(=O)Cn2cc(C#N)c(=O)c3cc(Br)ccc32)no1,3.43
5,CCOCc1nn(CC2CC2)c2c1CN(Cc1cccs1)CC2,34.93
6,CC[C@@H](CO)NC(=O)c1cc(COc2ccc(OC)cc2Cl)[nH]n1,69.67
7,CCN(CC)c1ncc(Cl)c(C(=O)NC2CC2)n1,26.8
8,FC(F)(F)Oc1ccc(-c2c[nH]c([C@@H]3COCCN3)n2)cc1,12.28
9,COc1cccc(-c2ccc3nc(C4CCN(C(C)=O)CC4)nn3c2)c1,-3.4
10,CC(=O)N1CCN([C@@H]2CCC[C@@H](NC(=O)c3cccnc3)[C@H]2O)CC1,20.44
11,COc1ncccc1CNC(=O)c1c[nH]c(=O)c(Br)c1,37.18
12,COc1ccc(Cl)cc1CN(C)CC(=O)Nc1ccnn1C(C)C1CC1 (configuration not stated),-13.72
13,CCc1ccsc1C(=O)N1CCN(CC(C)O)CC1 (configuration not stated),-10.66
14,O=C(C1COCCO1)N1CCN(Cc2ccc3c(c2)CCO3)CC1 (configuration not stated),83.96
15,COc1ccc(CN2C[C@@H]3CN(Cc4cccnc4)CCO[C@@H]3C2)cc1,39.57
16,COC(=O)c1cccc2nc([C@H]3CCN(Cc4ccccc4C)C3)oc12,33.14
17,COCCn1cc2c(n1)C(CNCc1ccsc1)OCC2 (configuration not stated),30.19
18,CC(C)N(CCCNC(=O)C1CC(=O)N(C)C1)S(C)(=O)=O (configuration not stated),2.97
19,O=C(Nc1nc2c(s1)CN(S(=O)(=O)C1CC1)CC2)Nc1ccccc1F,47.9
20,O=C(c1ccc(F)cc1F)N1CCN(C(=O)C2CCCCC2)CC1,16.54
21,Cc1ccc(SCCN(C)C(=O)c2cn(C3CCC(N)CC3)nn2)cc1 (configuration not stated),40.47
22,CCc1nc(CCNS(=O)(=O)c2cccc(C(=O)N(C)CC)c2)cs1,34.18
23,c1cnc(NCCCOC2CCOCC2)nc1,74.34
24,CCc1cc(CNC(=O)N(C2CC2)C(C)c2ccco2)[nH]n1 (configuration not stated),61.42
